Screen size: about 310,000 compounds; about 1,000 (0.32%) were called active. How the calls were made is not given here. Only a sample is shown. Entries with a potency or affinity are not part of this list.
Test: PhoP regulon inhibitors, Salmonella typhi PhoP promoter GFP reporter, confirmatory (AID 1850);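 further: 0% = induced wells with vehicle and 100% = uninduced wells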
Details: fluorescence, 4 h, at 50 µM, hits give high values

SMILES | inhibition
O=C(O)CCC(=O)Nc1nc2nccc(-c3ccccc3)n2n1 | -7.87% (inactive)
CCOc1cc(/C=C2/C(=N)N3N=C(C)SC3=NC2=O)ccc1OS(=O)(=O)c1ccc(C)cc1 | 18.2% (inactive)
O=C(Nc1cc2c3c(c1)CC(=O)N3CCC2)c1ccc(Br)o1 | 2.71% (inactive)
CCNC(=S)NNC(=O)c1cc(-c2cccc(OCC)c2)nc2ccccc12 | 10.8% (inactive)
O=C(CCc1ccccc1)NNC(=O)c1ccccc1Br | -5.24% (inactive)
CCNc1ccc(C2(O)C(=O)c3ccccc3C2=O)cc1 | -8.28% (inactive)
O=[N+]([O-])c1ccc(O)c2cccnc12 | 2.39% (inactive)
O=[N+]([O-])c1cc2cccnc2c2ncccc12 | -13.3% (inactive)
Clc1cc2cccnc2c2ccccc12 | -17.8% (inactive)
O=[N+]([O-])c1ccc(Cl)c2cccnc12 | -13% (inactive)
Oc1ccc(F)c2cccnc12 | 8.36% (inactive)
Oc1c(I)cc(I)c2cccnc12 | 8.57% (inactive)
O=[N+]([O-])c1cccc2c(Cl)ccnc12 | 5.29% (inactive)
Cc1ccc([N+](=O)[O-])c2cccnc12 | -3.26% (inactive)
Cc1oc2cc3oc(=O)c(CC(=O)NCC(=O)N[C@@H](C(=O)O)c4ccccc4)c(C)c3cc2c1C | 3.13% (inactive)
Cc1ccccc1OCC(=O)Nc1nc2ccccc2[nH]1 | 9.79% (inactive)
COc1cccc(CN2CCNC(=O)C2CC(=O)N2CCOc3ccccc3C2)c1OC (stereo not given) | -0.13% (inactive)
O=c1cc(-c2ccccc2)nc(SCCOc2ccccc2Cl)[nH]1 | 3.72% (inactive)
Cc1ccc(C(=O)Nc2cccnc2)cc1S(=O)(=O)N1CCCC1 | -5.54% (inactive)
O=c1[nH]c(=S)[nH]c(O)c1N=Nc1ccc2c(c1)OCO2 | -4.29% (inactive)
Cc1ccc(Cl)cc1N1CCN(C(=O)Cc2ccc(-n3c(=O)[nH]c4ccsc4c3=O)cc2)CC1 | 2.93% (inactive)
O=C1Nc2ccccc2/C1=C/c1ccccc1F | -2.26% (inactive)
O=C(c1nc2ccccn2c1CN1CCN(c2ccccc2O)CC1)N1CCCC1 | -2.41% (inactive)
OC(C#CCN1CCCCC1)c1ccccc1 (stereo not given) | -17.1% (inactive)
Cc1ccc(NC(=O)CSc2ncccc2C(=O)Oc2cccc([N+](=O)[O-])c2)cc1Cl | -7.7% (inactive)
CCOc1ccc(S(=O)(=O)NCCC(=O)NCc2cccnc2)cc1 | 9.15% (inactive)
C#CCOCCOCCOCCNc1nc(N2CCN(C(=O)CCCCCCCCCCNC(=O)[C@H]([C@@H](C)CC)n3cc(CCCCCN)nn3)CC2)nc(N2CCN(C(=O)CCCCCCCCCCNC(=O)[C@@H]([C@H](C)O)n3cc(C)nn3)CC2)n1 | 60.5% (inactive)
C#CCOCCOCCOCCNc1nc(N2CCN(C(=O)CCCCCCCCCCNC(=O)[C@H](CCCCN)n3cc(CCO)nn3)CC2)nc(N2CCN(C(=O)CCCCCCCCCCNC(=O)[C@@H]([C@H](C)O)n3cc(C)nn3)CC2)n1 | -15.8% (inactive)
C#CCOCCOCCOCCNc1nc(N2CCN(C(=O)CCCCCCCCCCNC(=O)[C@@H](CCC(=O)O)n3cc(CCCCCN)nn3)CC2)nc(N2CCN(C(=O)CCCCCCCCCCNC(=O)[C@H]([C@@H](C)CC)n3cc(CCCCCN)nn3)CC2)n1 | -8.02% (inactive)
C#CCOCCOCCOCCNc1nc(N2CCN(C(=O)CCCCCCCCCCNC(=O)[C@H]([C@@H](C)CC)n3cc(CCCCCN)nn3)CC2)nc(N2CCN(C(=O)CCCCCCCCCCNC(=O)[C@H](CCCCN)n3cc(CCCC(=O)O)nn3)CC2)n1 | -21.1% (inactive)

Source: PubChem BioAssay AID1850 (Southern Research Specialized Biocontainment Screening …, 2009)
